Compound activity (PubChem BioAssay)
Only some compounds are listed: those with a hit (about 21% of all), similar ones and a draw of the others.
TDP1 cell CPT = qHTS for Inhibitors of human tyrosyl-DNA phosphodiesterase 1 (TDP1): qHTS in cells in presence of CPT; Potency, µM (highest dose often 46.2 µM), without a hit: at the highest dose activity change, negative = growth inhibition, usual class: inhibitors; AID 686979, 2013; hit rate 12% among 420,000; chicken DT40 Tdp1-/-;hTDP1 cells + 20 nM CPT, ATP luminescence, 48 h; also: potency is read from the fitted curve at half-maximal effect; nearly all actives have a fitted effect of over 55% in size
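Chicken DT40 Tdp1-/- cells stably complemented with human TDP1 were seeded at 400 cells/well in medium containing 20 nM camptothecin, exposed to pin-transferred compounds, and grown at 37 °C for at least 48 hr. Viability was read as ATP luminescence.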
RORg inh = qHTS for inhibitors of ROR gamma transcriptional activity; Potency, µM (doses to about 53.6 µM), for inactives: at the top dose activity change, negative = inhibition, actives largely listed as inhibitors; AID 2551, 2010; Drosophila S2 Gal4-RORgamma UAS-luciferase reporter, 20 h; Nuclear receptor ROR-gamma (Mus musculus), P51450; hit rate 5.4% among 310,000; also: potency is read from the fitted curve at half-maximal effect; nearly all actives have a fitted effect of over 60% in size
Target sequence (P51450 whole entry, looked up, the tested form may be a part): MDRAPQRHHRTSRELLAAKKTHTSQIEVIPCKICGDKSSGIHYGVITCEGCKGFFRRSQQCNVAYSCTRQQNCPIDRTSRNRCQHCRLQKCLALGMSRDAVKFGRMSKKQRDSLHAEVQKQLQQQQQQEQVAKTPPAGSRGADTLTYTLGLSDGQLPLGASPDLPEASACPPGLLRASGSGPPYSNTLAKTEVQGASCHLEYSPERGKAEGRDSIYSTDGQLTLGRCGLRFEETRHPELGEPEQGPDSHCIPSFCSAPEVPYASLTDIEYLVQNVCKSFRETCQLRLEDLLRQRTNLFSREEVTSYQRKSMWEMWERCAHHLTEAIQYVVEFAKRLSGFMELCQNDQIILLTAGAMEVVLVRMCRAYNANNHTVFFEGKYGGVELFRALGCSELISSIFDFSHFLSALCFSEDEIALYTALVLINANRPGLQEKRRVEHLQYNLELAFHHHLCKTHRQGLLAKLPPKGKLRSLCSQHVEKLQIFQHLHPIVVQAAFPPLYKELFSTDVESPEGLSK
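Luciferase reporter read in Schneider cells carrying Gal4-RORγ (mouse) and UAS-Photinus luciferase; cells given compound 1 h before 700 uM copper sulfate induction, then incubated 20 h at ambient temperature.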
VP16 counter = VP16 counterscreen qHTS for inhibitors of ROR gamma transcriptional activity | Drosophila S2 Gal4-VP16 UAS-luciferase, luminescence, 20 h | AID 2546, 2010 | hit rate 3.5% among 310,000 | Potency, µM (top dose mostly 53.6 µM), for the others: at the highest dose activity, negative = inhibition, most hits filed as inhibitors;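 also: Gal4-VP16 expression switched on by copper sulfate through the metallothionein promoter; potency is read from the fitted curve at half-maximal effect; nearly all actives have a fitted effect of over 50% in size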
IL-1B inflam inh = qHTS for Inhibitors of Inflammasome Signaling: IL-1-beta AlphaLISA Primary Screen; THP-1 LPS/ATP IL-1B secretion, AlphaLISA, 16 h; active compounds read low; activity change, % at 57.5 µM; hit rate 4.7% among 360,000; AID 743279, 2014; in the data active = activity change below about -50%; inconclusive = mostly about -30% to -49%
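THP-1 cells pretreated 1 hr with compounds (up to 57.5 uM final), then stimulated with LPS (250 ng/mL final) plus ATP (1.25 mM final); secreted IL-1B measured by AlphaLISA after 16 hr, decreased signal indicating inhibition.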
DT40 TDP1 no CPT = qHTS for Inhibitors of human tyrosyl-DNA phosphodiesterase 1 (TDP1): qHTS in cells in absence of CPT; AID 686978, 2013; DT40 Tdp1-/- hTDP1 cells, no CPT, ATP luminescence, 48 h; hit rate 15% among 420,000; Potency, µM (series often up to 46.2 µM), inactives show at the top dose activity change, negative = growth inhibition, usual class: inhibitors; also: potency is read from the fitted curve at half-maximal effect; nearly all actives have a fitted effect of over 55% in size
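Chicken DT40 Tdp1-/- cells complemented with human TDP1, screened without camptothecin (DMSO vehicle only), 400 cells/well. Compounds pin-transferred, cells incubated at 37 °C for at least 48 hr. Growth read as ATP-dependent luminescence (CellTiter-Glo, 30 min at RT).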
ELG1 repair inh = qHTS screen for small molecules that inhibit ELG1-dependent DNA repair in human embryonic kidney (HEK293T) cells expressing luciferase-tagged ELG1 | HEK293T ELG1-luciferase reporter, luminescence, 16 h; DNA damage induced by 5-fluorouridine | Potency, µM (top dose mostly 46.1 µM), inactives show at the top dose activity change, negative = inhibition, most hits filed as inhibitors | hit rate 2.3% among 330,000 | AID 504467, 2011; also: potency is read from the fitted curve at half-maximal effect; nearly all actives have a fitted effect of over 55% in size
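Luminescence from the luciferase reporter, measured 30 min after ONE-Glo reagent at room temperature, was the read-out. Beforehand, 2,000 cells per well were exposed for 16 hr at 37 °C to 5-fluorouridine together with compound or vehicle.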
An asterisk follows results filed as active; ? = inconclusive; / = no result given; [ ] = dose if it differs, or a comment. Unless noted, calls follow the shape of the dose curve; as a rule, active = well fitted curve in the direction sought with a large enough effect; inconclusive = small, poorly fitted or top-dose-only effect, or another doubt; inactive = no such curve, though single readings can be large; an effect the other way counts as inactive or inconclusive. % is scaled to controls: 0 for no effect and ±100 for the full control effect.

SMILES | TDP1 cell CPT | RORg inh | VP16 counter | IL-1B inflam inh | DT40 TDP1 no CPT | ELG1 repair inh
COc1ccc(S(=O)(=O)NCc2cccnc2)cc1C | 0% | 2%[1.91 µM] | -6% | 6 | 0% | -16%
COc1cccc(Nc2ncc3nc(CCc4ccccc4)c(=O)n(C4CC4)c3n2)c1 | -9% | 3% | -9% | / | -14% | /
O=[N+]([O-])c1ccc2nc(-c3ccccc3)[nH]c2c1 | ? | 34% | 1% | -69* | ? | ?
Cc1ccccc1-n1nnnc1SCC(=O)N(C)C1CCS(=O)(=O)C1 (stereo not drawn) | 24% | 26% | 7% | 5 | 5% | 21%
CCN(C(=O)COC(=O)/C=C/c1cccc(Cl)c1)c1c(N)n(Cc2ccccc2)c(=O)[nH]c1=O | 23µM* | / | / | 8 | ? | ?
Cc1cc2cc(CNC(=S)NC3CCCCC3)ccc2n1C | ? | 14µM* | ? | -5 | ? | ?
COc1ccc(C(=O)CC(C(=O)O)c2ccc3c(c2)OCO3)cc1OC (stereo not drawn) | 7% | / | / | -4 | 5% | /
O=c1[nH]c(=O)c2nc(-c3ccc(Cl)cc3)cnc2[nH]1 | -23% | 28% | 0% | -5 | ? | ?
Cc1cccc(-n2c(C)cc(/C=N/n3cnnc3)c2C)c1 | 23µM* | ? | 20µM* | -12 | ? | 1%
COc1ccc(CC(=O)NCc2ccc(-n3cccc3)cc2)cc1OC | 2.3µM* | ? | 5% | 21 | 2.3µM* | -5%
Cc1ccc(N2CCN(S(=O)(=O)c3ccc4oc(=O)c5ncn(C)c5c4c3)CC2)c(C)c1 | -10% | / | / | / | ? | /
COc1ccc(-c2oc3ccccc3c(=O)c2O)cc1 | -3% | ? | -1% | / | 0% | /
CC(/C=N/NC(=O)NC1CCCCC1)=C\c1ccccc1 | 21µM* | -3% | -10% | ? | 21µM* | 6%
COc1cc(OC)cc(C(=O)N/N=C\c2ccoc2)c1 | -9% | -34% | -8% | 6 | 9% | 1%
O=C(NC(=S)NC1CCS(=O)(=O)C1)c1ccccc1 (stereo not drawn) | 2% | 17% | -9% | -15 | 6% | -4%
CC(C)Sc1ncc(Cl)c(C(=O)Nc2nnc(C(C)C)s2)n1 | -21% | / | / | / | -10% | /
COc1cc(C(=O)NNC(=O)CNC(=O)C2CCCCC2)ccc1OC(C)C | -27% | / | / | 15 | -7% | 6%
COc1ccccc1NC(=S)NC(=O)/C=C/c1cccs1 | 8% | 4.5µM* | 11µM* | -24 | ? | 11%
Cn1ncc2c(NCc3ccccc3)nc(NCCCO)nc21 | -9% | -11% | -8% | -25 | 11% | -7%
Cn1c(-c2c(N)n(-c3ccccc3)c3nc4ccccc4nc23)nc2ccccc21 | 12µM* | 1.1µM* | 3.5µM* | 0 | ? | ?
NC(c1ccccc1)c1csc(Nc2ccc(C(=O)c3ccccc3)cc2)n1 (stereo not drawn) | ? | / | / | ? | 18µM* | /
CCC1CN(C)C2Cc3c([nH]c4ccccc34)C(=O)CC1C2C(=O)OC (stereo not drawn) | 23µM* | 0% | 1% | 7 | -38% | -28%
CCOC(=O)c1c(N)sc2c1CCC(CC)C2 (stereo not drawn) | 1% | ? | 17% | -13 | -16% | 13%
CCc1ccc(-c2cnc3nc[nH]c(=O)c3n2)cc1 | 1% | / | / | -2 | ? | /
CNC(=S)N(Cc1ccc(OC)cc1)C1CC(=O)N(c2ccc(Cl)cc2)C1=O (stereo not drawn) | 16µM* | 8% | ? | -22 | 18µM* | ?
SMILES | TDP1 cell CPT | RORg inh | VP16 counter | IL-1B inflam inh | DT40 TDP1 no CPT | ELG1 repair inh
CCc1ccccc1NC(=O)Cn1nc(C(F)(F)F)c2c1CCC2 | 8% | ? | -7% | -16 | ? | 0%
CN(C)c1ccc(/C=C/C=N/Nc2nc(N3CCOCC3)nc(N3CCOCC3)n2)cc1 | 16µM* | 2% | 1%[10 µM] | -14 | ? | 8%
Cc1ccc(Cc2c(C)nc3nc(SCC(=O)NCCCN4CCCC4)nn3c2C)cc1 | 6% | 1% | -6% | -13 | -18% | 13%
O=C(Nc1cc(N2CCCCC2)ncn1)c1ccc(F)cc1 | ? | -38% | -20% | -7 | ? | 16%
CN(C)[C@H]1C(=O)C(C(=O)NCN2CCCC2)=C(O)[C@]2(O)C(=O)C3=C(O)c4c(O)cccc4[C@@](C)(O)[C@H]3C[C@@H]12 | / | -19%[2.98 µM] | 1%[17 µM] | / | / | /
CCn1c(=NC(=O)c2cccc(N3C(=O)CCC3=O)c2)sc2c(C)ccc(OC)c21 | 18µM* | 24% | -1% | -27 | -76% | -18%
COc1cccc2sc(N(CCCN(C)C)C(=O)c3ccc(S(=O)(=O)N4CCCc5ccccc54)cc3)nc12 | ? | ? | ? | -50* | ? | ?
CN(C)c1ccc(C(=O)Nc2nnc(C3=COCCO3)o2)cc1 | ? | 1.6µM* | 2.8µM* | -2 | ? | ?
COc1ccc(S(=O)(=O)N2CCCN(S(=O)(=O)c3ccc(OC)cc3C)CC2)c(C)c1 | 23µM* | ? | -4% | -21 | ? | -27%
Cc1cc(C)cc(NC(=O)C2CCCN(c3nc(C)cc(C)n3)C2)c1 (stereo not drawn) | -2% | -1% | 0% | 12 | -13% | 3%
O=C(O)[C@H](O)c1ccccc1 | -1% | / | / | / | -4% | /
Cc1cc(C=C2C(=O)c3ccccc3C2=O)c(C)n1-c1ccc(Cl)cc1 | -23% | -2% | ? | 7 | ? | ?
CC(OC(=O)CCN=C1NS(=O)(=O)c2ccccc21)C(=O)Nc1ccc(N(C)C)cc1 (stereo not drawn) | 3% | / | / | -6 | -13% | 20%
COCCCNC(=S)N/N=C/c1ccc2c(c1)OCO2 | 5% | 5.6µM* | ? | -23 | -14% | ?
